Compounds with a hit are over-represented: about 1.2% of the library has one in this group of screens.
GC-B act – GC-B (human) receptor activation. P20594. HEK293-GC-B cells, CNP EC30, cGMP TR-FRET; 0% at EC30 CNP, 100% saturating CNP. activation, % at 10 µM. 370,000 tested, 0.11% active. AID 1920062;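 active means activation at 10 µM reaching about 35% in either raw or pattern-adjusted values, limit read from the data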
Neddyl block – cullin neddylation inhibition. P61081+Q13564. TR-FRET cullin neddylation, biochemical. inhibition, % at 25 µM. 360,000 tested, 0.58% active. AID 651699; in the data active means inhibition above about 36%
NPR1 activator – GC-A (human) enzyme activation; HEK293 GC-A cells, cGMP TR-FRET, EC30 ANP; 0% at EC30 ANP, 100% saturating ANP; activation, % at 10 µM; 370,000 tested, 0.14% active; in the data active means activation above about 40%
Target sequence (P16066 whole entry, looked up): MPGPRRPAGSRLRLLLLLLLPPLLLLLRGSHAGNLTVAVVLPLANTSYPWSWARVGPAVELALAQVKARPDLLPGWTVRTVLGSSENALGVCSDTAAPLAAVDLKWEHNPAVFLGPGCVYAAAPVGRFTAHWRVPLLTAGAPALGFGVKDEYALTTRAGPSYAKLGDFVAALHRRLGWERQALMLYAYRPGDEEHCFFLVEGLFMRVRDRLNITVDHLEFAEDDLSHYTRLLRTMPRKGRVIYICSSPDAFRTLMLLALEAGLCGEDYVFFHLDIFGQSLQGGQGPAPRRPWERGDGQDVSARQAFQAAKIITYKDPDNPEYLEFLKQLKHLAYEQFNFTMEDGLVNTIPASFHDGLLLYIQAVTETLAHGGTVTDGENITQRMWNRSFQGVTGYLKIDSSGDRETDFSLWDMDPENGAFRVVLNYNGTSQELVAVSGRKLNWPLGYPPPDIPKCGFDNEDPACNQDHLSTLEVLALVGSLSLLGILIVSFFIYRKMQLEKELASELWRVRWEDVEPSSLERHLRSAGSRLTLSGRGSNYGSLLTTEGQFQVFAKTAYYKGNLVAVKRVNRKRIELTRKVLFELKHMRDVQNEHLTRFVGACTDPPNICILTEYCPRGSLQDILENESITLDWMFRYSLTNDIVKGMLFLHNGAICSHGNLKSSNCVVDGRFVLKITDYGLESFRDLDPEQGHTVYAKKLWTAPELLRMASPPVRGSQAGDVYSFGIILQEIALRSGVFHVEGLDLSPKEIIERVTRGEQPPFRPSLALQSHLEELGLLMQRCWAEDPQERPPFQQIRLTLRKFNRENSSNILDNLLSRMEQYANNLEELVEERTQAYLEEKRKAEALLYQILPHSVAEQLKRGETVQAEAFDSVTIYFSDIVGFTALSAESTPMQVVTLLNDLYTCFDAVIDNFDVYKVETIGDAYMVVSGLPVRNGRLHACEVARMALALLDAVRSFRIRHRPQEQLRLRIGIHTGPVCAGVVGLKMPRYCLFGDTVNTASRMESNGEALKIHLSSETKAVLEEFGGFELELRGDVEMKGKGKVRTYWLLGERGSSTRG
NOD2 RIPK2 PPI – NOD2-RIPK2 protein interaction inhibition; O43353; CHO BLA complementation NOD2-RIPK2, CCF4 ratio; inhibition, % at 4.98 µM; 360,000 tested, 0.38% active; AID 624267; in the data active means inhibition above about 21%;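 further: 0% = vehicle only and 100% = reference blocker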
TLR4-MyD88 BLA – TLR4-MyD88 interaction inhibition in cells; 200,000 tested, 0.18% active; AID 861; O00206+Q99836; inhibition, % at 8.4 µM; HeLa CL3-4 TLR4/MyD88 BLA complementation, FRET ratio; in the data active means inhibition above about 25%;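 further: 0% = vehicle and 100% = reference inhibitor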
TLR9-MyD88 inh – blocks human TLR9 binding to MyD88; CHO BLA complementation TLR9-MyD88, CCF4 FRET ratio; inhibition, % at 4.98 µM; 340,000 tested, 0.21% active;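 active means inhibition above the mean over all tested compounds plus 3 SD, cut at about 21% in these data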;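 further: 0% = DMSO only wells and 100% = clavulanate BLA inhibitor control wells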
Numbers without * were called inactive; / = no result shown.

SMILES	GC-B act	Neddyl block	NPR1 activator	NOD2 RIPK2 PPI	TLR4-MyD88 BLA	TLR9-MyD88 inh
O=C(Nc1cccc(F)c1)O[C@@H]1CC[C@@]23CCCN2C(=O)CCC[C@H]3C1	-0.1	/	-0.3	/	/	/
N#Cc1sc2nc(-c3ccccc3)cc(C(F)(F)F)c2c1N	1.3	/	2.6	-1.3	-2.0	-0.5
COc1ccc(OC)c(/C=C/C(=O)N(C)CC(=O)Nc2ccc(N3CCOCC3)cc2)c1	0.5	59.9*	-2.5	-0.9	/	6.8
CCN(CC)CCSc1nc2c([nH]1)c(=S)n(C)c(=O)n2C	2.4	25.8	2.3	-6.6	/	-14.8
Cc1nnc2ccc(-c3ccc(NS(=O)(=O)c4ccc(Cl)s4)cc3)nn12	-1.7	41.0*	12.7	-3.2	/	-0.1
NS(=O)(=O)c1ccc(CCNC(=O)CSc2nc3ccsc3c(=O)n2C2CC2)cc1	7.4	1.9	-6.1	-11.6	-0.9	-6.4
O=C1O[C@@H](c2ccc(O)cc2)Cc2cccc(O)c21	-5.8	39.0*	-1.1	-13.2	/	-5.4
COC(=O)C[C@H]1CC[C@@H]2[C@H](COc3ccc(NS(C)(=O)=O)cc3C(=O)N2C)O1	-1.3	/	2.6	/	/	/
COc1ccc(OC)c(/C=C/C(=O)OCC(=O)NC2CCCCCCC2)c1	-2.6	59.3*	-0.3	-5.2	/	-3.2
COc1cc2ccccc2cc1C(=O)OCC(=O)N(C)c1c(N)n(Cc2ccccc2)c(=O)[nH]c1=O	-2.2	49.2*	-2.0	-17.1	/	-6.8
CC(=O)Oc1ccc2c(c1)O/C(=C\c1ccncc1)C2=O	/	-13.1	/	30.9*	/	12.8
CCOC(=O)C1CCN(c2ncnc3c2[nH]c2cccc(OC)c23)CC1	-8.1	/	1.8	-6.9	-3.1	-4.4
OC(CNC1Cc2ccccc2C1)c1ccccc1 (configuration not stated)	/	7.1	/	-7.4	/	2.2
CN(C)c1cccc2c(S(=O)(=O)NCC3CCN(C(=O)C(=O)c4cc5ccccc5o4)CC3)cccc12	3.7	/	5.3	/	/	/
COC(=O)C1=C(C)N(C)C(=NCc2cccc(C(F)(F)F)c2)NC1c1ccc(Cl)cc1 (configuration not stated)	-11.7	/	-12.4	/	/	/
C=CCc1c(C)c(C#N)c2nc3ccccc3n2c1NCCN(C)C	4.2	42.9*	1.2	-4.9	-6.5	-11.5
CC(=O)OCCN1C(=O)c2ccc(-c3nc4ccccc4c(=O)o3)cc2C1=O	9.6	-13.7	47.1*	3.7	/	1.0
O=C(O)c1ccc2c(=O)n3c(nc2c1)/C(=C/c1cccc(Cl)c1Cl)CC3	-5.3	52.1*	2.8	-5.0	/	-1.4
CC(C)C(OC(=O)CN1C(=O)c2ccccc2C1=O)C(=O)NC1CCCC1 (configuration not stated)	3.3	-6.2	3.3	-3.1	/	-11.7
CCN(CC)CCNC(=O)c1cc2c(=O)n(C)c3ccccc3c2n1C	0.0	39.2*	2.3	2.6	-9.8	1.9
COc1cc([N+](=O)[O-])cc2sc(NC(=O)C3CC3)nc12	-4.2	-1.2	47.4*	1.0	0.8	1.0
CCOC(=O)c1c(-c2ccc(C)o2)csc1NC(=O)CSc1nncs1	-0.3	-11.9	0.8	22.4*	-4.4	-11.1
CCCCc1c(-c2ccccc2OC)ncn1Cc1ccc(F)c(F)c1	-14.8	/	-9.1	/	/	/
NC(=O)/C(=C\c1ccco1)NC(=O)c1ccco1	-4.5	5.2	-0.1	-2.1	/	2.4
Cc1ccc(C)c(S(=O)(=O)C(C#N)c2nc3ccccc3nc2N2CCCC2)c1 (configuration not stated)	1.5	7.2	2.5	-14.8	13.0	13.6
SMILES	GC-B act	Neddyl block	NPR1 activator	NOD2 RIPK2 PPI	TLR4-MyD88 BLA	TLR9-MyD88 inh
CN(C)c1cccc(C(=O)OCC(=O)Nc2ccccc2Cl)c1	5.3	/	-0.3	0.9	2.7	-3.5
CCCCSc1nc2c([nH]1)c(=S)n(C)c(=O)n2C	37.0*	-86.7	33.9	-6.7	/	-1.1
OCC(Cc1ccccc1)Nc1c2ccccc2nc2ccccc12 (configuration not stated)	-11.7	43.5*	-11.3	0.4	-11.9	-0.9
COc1ccc(CCC(=O)N(C)CC(=O)Nc2ccc(N3CCOCC3)cc2)cc1	-1.9	-0.4	0.0	0.7	7.7	10.3
COCCCNC(=O)c1ccc(Cn2c(=O)c3ccccc3n(Cc3ccc(Br)cc3)c2=O)cc1	10.8	/	-3.6	/	/	/
O=C(Cn1nc(-c2ccccc2)ccc1=O)NCCc1cccc(F)c1	-2.2	/	-1.0	/	/	/
O=C(COC(=O)c1c2c(nc3ccccc13)/C(=C\c1cccs1)CCC2)Nc1ccccc1	-0.2	20.0	-0.8	-7.1	4.0	-9.0
